Here are results for 58 compounds from ChEMBL document CHEMBL1201862, “PubChem BioAssay data set” (2004).

SMILES strings stand for the structures. “And” between values parts separate entries of the source, which are not always exact repeats. Identical values can stand only once. Out of some 400,000 compounds screened, about 2,100 (0.53%) were called active. Inconclusive results (about 14%) are left out. The rule behind the calls is not given here. Many of the other results were omitted from the sample, so actives are more common in it than they were.

Sequence of Ataxin-2 (Homo sapiens) (Q99700 whole entry): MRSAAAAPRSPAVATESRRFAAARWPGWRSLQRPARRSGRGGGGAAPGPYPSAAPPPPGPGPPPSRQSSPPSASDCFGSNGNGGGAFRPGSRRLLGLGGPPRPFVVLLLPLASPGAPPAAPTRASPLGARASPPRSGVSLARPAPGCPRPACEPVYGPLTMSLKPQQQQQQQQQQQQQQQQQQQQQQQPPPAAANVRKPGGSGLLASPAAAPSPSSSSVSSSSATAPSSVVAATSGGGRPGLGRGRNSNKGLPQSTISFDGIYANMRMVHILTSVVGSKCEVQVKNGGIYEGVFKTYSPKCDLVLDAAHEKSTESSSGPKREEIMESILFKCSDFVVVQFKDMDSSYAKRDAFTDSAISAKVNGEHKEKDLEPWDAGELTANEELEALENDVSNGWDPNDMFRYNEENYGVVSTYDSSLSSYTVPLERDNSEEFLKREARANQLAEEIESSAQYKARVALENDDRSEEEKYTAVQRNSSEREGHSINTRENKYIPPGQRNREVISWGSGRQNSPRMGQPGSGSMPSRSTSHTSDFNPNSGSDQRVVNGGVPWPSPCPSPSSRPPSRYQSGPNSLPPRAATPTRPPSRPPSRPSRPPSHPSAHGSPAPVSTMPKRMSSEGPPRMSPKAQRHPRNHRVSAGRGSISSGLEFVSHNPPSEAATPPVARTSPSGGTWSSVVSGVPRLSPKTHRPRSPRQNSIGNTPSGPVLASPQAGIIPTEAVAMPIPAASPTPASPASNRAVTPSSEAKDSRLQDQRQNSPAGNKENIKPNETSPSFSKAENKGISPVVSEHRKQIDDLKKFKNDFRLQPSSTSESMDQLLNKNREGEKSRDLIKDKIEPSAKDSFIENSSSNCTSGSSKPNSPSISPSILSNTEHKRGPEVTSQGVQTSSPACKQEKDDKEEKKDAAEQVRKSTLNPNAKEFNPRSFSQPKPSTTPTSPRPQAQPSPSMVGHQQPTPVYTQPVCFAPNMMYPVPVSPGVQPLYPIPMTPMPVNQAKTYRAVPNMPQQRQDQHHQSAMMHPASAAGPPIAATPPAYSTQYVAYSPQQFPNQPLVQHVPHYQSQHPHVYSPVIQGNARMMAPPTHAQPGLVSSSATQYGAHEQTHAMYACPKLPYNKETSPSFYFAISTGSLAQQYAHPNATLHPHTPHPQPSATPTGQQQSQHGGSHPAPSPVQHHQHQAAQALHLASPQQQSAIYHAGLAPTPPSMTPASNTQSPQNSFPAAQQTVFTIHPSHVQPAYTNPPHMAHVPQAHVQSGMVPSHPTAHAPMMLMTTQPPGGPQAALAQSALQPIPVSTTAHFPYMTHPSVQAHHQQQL

This experiment addresses Ataxin-2 (Homo sapiens) (UniProt Q99700). The experiment is described as follows: qHTS for Inhibitors of ATXN expression. Format: functional. In general terms: Quantitative high-throughput screening tests each substance at several concentrations.
On to `O=C(CCc1ccccc1)NC(c1cccs1)c1cc(Cl)c2cccnc2c1O` (stereo not drawn), for which the Potency entry was “inactive”.

In the case of `NC(COCc1ccccc1)c1csc(NC(=O)Nc2cccc(C(F)(F)F)c2)n1` (stereo not drawn), the Potency was 39.8 µM (active).

With `N#Cc1c(-c2ccc(Cl)cc2)c2c([nH]c1=O)-c1ccccc1OC2`, the Potency result is “inactive”.

With `O=C(OCC(=O)N1CCCC1)c1c[nH]c2ccccc12`, the Potency result is “inactive”.

On to `Cc1cccc(N2C(=O)c3cccc4c(N)ccc(c34)C2=O)c1`, for which the Potency entry was “inactive”.

For `Cc1ccc(C2CC(=O)Nc3cc4c(cc32)OCCO4)cc1` (stereo not drawn), the Potency entry was “inactive”.

With `COc1ccc(OC)c(/C=N/NC(=O)CNC(=O)c2ccc(S(=O)(=O)N3CCOCC3)cc2)c1`, the Potency result is “inactive”.

On to `O=C(Nc1cccc2c1C(=O)NC2=O)c1ccccc1[N+](=O)[O-]`, for which the Potency result is “inactive”.

For `O=C(NCC1CCCO1)c1nn2c(C(F)(F)F)cc(-c3cccs3)nc2c1Br` (stereo not drawn), the Potency entry was “inactive”.

With `COc1ccc(S(=O)(=O)N(C)C[C@H]2Oc3c(NC(=O)Nc4ccc(C(F)(F)F)cc4)cccc3C(=O)N([C@H](C)CO)C[C@@H]2C)cc1`, the Potency was 22.4 µM (active).

Turning to `CN1CCN(C2Cc3ccccc3Sc3ccc(Cl)cc32)CC1` (stereo not drawn), the Potency is 22.4 µM (active) and 28.2 µM (active).

Turning to `CCCCCCc1cc2cc(S(=O)(=O)c3ccc(F)c(Cl)c3)c(=O)oc2cc1O`, the Potency result is “inactive”.

Take `CC(=O)Nc1ccc(O)c(-c2nc3ccccc3s2)c1`: the Potency result was “inactive”.

Turning to `O=C(Nc1cccc(Cl)c1)Nc1nnc(-c2ccncc2)s1`, the Potency is 12.6 µM (active).

For the compound `CS(=O)(=O)c1nc([N+](=O)[O-])nn1CCCc1ccccc1`, the Potency is 39.8 µM (active).

Take `CCC(C)[C@H](N)C(=O)NC[C@H]1CC[C@H](C(=O)N[C@@H](Cc2ccccc2)C(=O)O)CC1` (stereo partly drawn): the Potency entry was “inactive”.

With `O=C1c2cccc3c([N+](=O)[O-])ccc(c23)C(=O)N1CC1CCCO1` (stereo not drawn), the Potency entry was “inactive”.

As to `CC1=NN2C(=N)/C(=C\c3cc(C)n(-c4cccc(C)c4)c3C)C(=O)N=C2S1`, the Potency entry was “inactive”.

Regarding `COc1ccc(N2CCN(C(=O)COC(=O)CCc3ccccc3)CC2)cc1`, the Potency entry was “inactive”.

Regarding `COC(=O)C1=CN(CC2CCCO2)C=C(C(=O)OC)C1c1cccc(O)c1` (stereo not drawn), the Potency entry was “inactive”.

With `Cc1ccc(C(=O)C(C(=O)/C=C/c2ccccc2)=C2SCCCS2)cc1`, the Potency was 25.1 µM (active).

For `CCN(CC)c1ccc(N)cc1`, the Potency was 31.6 µM (active).

With `CCCCCCCCN1C(=O)[C@H](CC(=O)N2CCN(C(=O)c3ccco3)CC2)C[C@@]2(C(=O)OCC)CCCC=C12`, the Potency is 14.1 µM (active).

On to `COc1ccccc1N1CCN(C(=O)Cn2ncc3c2-c2cc(C)ccc2OC3)CC1`, for which the Potency was 22.4 µM (active).

Consider `CC(C)OC(=O)c1ccc(NCc2cc(O)ccc2O)cc1Cl`, for which the Potency was 20 µM (active).

Consider `Nc1nc(O)nc(O)c1N=Cc1ccccc1`, for which the Potency entry was “inactive”.

In the case of `O=C1S/C(=C\c2ccc(O)c([N+](=O)[O-])c2)C(=O)N1c1ccccc1Cl`, the Potency is 33.6 µM (active).

On to `Cc1ccc2nc3c(cc(C(=O)NCCCn4ccnc4)n3C)c(=O)n2c1`, for which the Potency entry was “inactive”.

As to `CCCOc1ccc(-c2nn(-c3ccccc3)cc2/C=C2\SC(N)=NC2=O)cc1`, the Potency entry was “inactive”.

Turning to `O=C(O)c1cc(-c2c[nH]c3ccccc23)nc2ccc3ccccc3c12`, the Potency entry was “inactive”.

As to `Clc1ccc(SCc2csc(N3CCOCC3)n2)cc1`, the Potency result is “inactive”.

As for `CNC(=S)N/N=C/c1c2ccccc2c(Cl)c2ccccc12`, the Potency result was “inactive”.

Turning to `O=C(c1ccccc1NS(=O)(=O)c1ccc([N+](=O)[O-])cc1[N+](=O)[O-])N1O[C@@H]2C=C[C@H]1C2`, the Potency was 22.4 µM (active).

With `O=C(O)c1ccccc1N(c1ccccc1)c1ccccc1`, the Potency entry is “inactive”.

For `O=C(c1cn(-c2ccccc2)nc1-c1cccnc1)N1CCN(S(=O)(=O)c2ccccc2F)CC1`, the Potency result was “inactive”.

On to `COC(C(=O)N/N=C(\C)CC(=O)Nc1ccc(N(C)C)cc1)c1ccccc1` (stereo not drawn), for which the Potency is 31.6 µM (active).

Regarding `CCSc1ccc(-c2nn(-c3ccccc3)cc2/C=C(/C#N)C(=O)NC)cc1`, the Potency entry was “inactive”.

Consider `CCNc1nc(NCC)nc(N/N=C(\C)c2ccc(OC)cc2)n1`, for which the Potency result is “inactive”.

For `COc1cccc(/C=C/c2nc(C#N)c(NCC(C)C)o2)c1`, the Potency result was “inactive”.

For `COc1ccc(/C=C(\C#N)c2nc3cc(C)ccc3[nH]2)cc1Oc1ccc(C(F)(F)F)cc1[N+](=O)[O-]`, the Potency is 44.7 µM (active).

As for `CN1C(=O)c2ccccc2N(C)C1c1ccccc1Cl` (stereo not drawn), the Potency result is “inactive”.

For the compound `CCc1nnc(NC(=O)c2sc3nc4c(cc3c2N)CCCCC4)s1`, the Potency result was “inactive”.

Regarding `CCOC(=O)N/N=C/c1cn(CCCOc2ccc(C)cc2)c2ccccc12`, the Potency result is “inactive”.

In the case of `CCN(CC)C(=O)c1cccc(-c2csc(C(C)(O)c3cccc(OC)c3)n2)c1` (stereo not drawn), the Potency is 35.5 µM (active).

With `CCOC(=O)CNC(=O)Cn1cnc2c(cnn2-c2ccc(C)cc2)c1=O`, the Potency result was “inactive”.

Regarding `Cc1cc2c(NC(=O)CC(C)(C)CC(=O)O)cccc2nn1`, the Potency entry is “inactive”.

On to `CCCCCn1/c(=N/C(C)=O)c(C#N)cc2c(=O)n3ccccc3nc21`, for which the Potency result is “inactive”.

Take `CC(=O)c1cn(-c2ccc(Cl)cc2)c(=O)n(Cc2ccc(F)cc2)c1=O`: the Potency result is “inactive”.

Turning to `CCCCCCc1cc2cc(S(=O)(=O)c3ccc(Cl)cc3)c(=O)oc2cc1O`, the Potency entry was “inactive”.

For `CCOC(=O)C1=C(C)N=c2s/c(=C/c3ccc(OCC(=O)O)c(OC)c3)c(=O)n2C1c1ccc(Cl)cc1` (stereo not drawn), the Potency result was “inactive”.

For the compound `Cc1csc(NC(=O)c2sc3nc(-c4cccs4)ccc3c2N)n1`, the Potency result is “inactive”.

As for `CC(=O)c1ccccc1NCC(=O)Nc1ccc(C)cc1`, the Potency result was “inactive”.

With `CN(C)C(CN=C(S)Nc1cccc(Cl)c1)c1cccnc1` (stereo not drawn), the Potency entry is “inactive”.

With `CCC(=O)c1cc2c(C)cc(=O)oc2c(C)c1OC(C)=O`, the Potency entry is “inactive”.

On to `Cc1oc(C(N)=O)cc1COc1ccc(C(N)=O)cc1`, for which the Potency result is “inactive”.

`Fc1ccc(-n2c(-c3cccs3)nc3nc4ccccc4nc32)cc1`: the Potency result was “inactive”.

Take `O=[N+]([O-])c1ccc(COc2ncnc3ccccc23)cc1`: the Potency entry is “inactive”.

Consider `O=C(CCl)N1CCN(S(=O)(=O)c2ccc3c(c2)CCC3)CC1`, for which the Potency was 8.91 µM (active).
